Results filed as inconclusive are left out. Active and inactive are the calls of the source. Calls come from the whole dose curve; as a rule, active = well fitted curve in the direction sought with a large enough effect; inconclusive = small, poorly fitted or top-dose-only effect, or another doubt; inactive = no such curve, though single readings can be large; an effect the other way counts as inactive or inconclusive.
Experiments:
[1] = molecular target: Rap guanine nucleotide exchange factor 3 (Homo sapiens) (UniProt O95398); experiment: Confirmatory qHTS for antagonist of cAMP-regulated guanine nucleotide exchange factor 3 (EPAC1) (AID 1645880); note: nearly all actives have a fitted effect of over 55% in size; note: potency is the fitted concentration of half-maximal effect
How it was run: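 Released BODIPY-GDP fluoresces less than Rap1-bound BODIPY-GDP; the signal is followed at 480/540 nm at 5-min intervals over 30 min, after 5 min at room temperature. Reactions contain 100 nM EPAC1, 250 nM RAP1B-BODIPY-GDP and 50 uM GDP; results are normalized to ATA and DMSO.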

[2] = molecular target: Rap guanine nucleotide exchange factor 3 (Homo sapiens) (UniProt O95398); experiment: Confirmatory qHTS for agonist of cAMP-regulated guanine nucleotide exchange factor 3 (EPAC1) (AID 1645881);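 note: EPAC1 catalysed release of BODIPY-GDP from Rap1B seen as fluorescence loss; 100% = effect of cAMP agonist control; nearly all actives have a fitted effect of over 75% in size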
[3] = molecular target: Rap guanine nucleotide exchange factor 4 (Homo sapiens) (UniProt Q8WZA2); experiment: Confirmatory qHTS for agonist of cAMP-regulated guanine nucleotide exchange factor 4 (EPAC2) (AID 1645884);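 note: nucleotide exchange releases bodipy-GDP from Rap1 and this lowers its fluorescence; % is set by controls: 0 for no effect and ±100 for the full control effect; nearly all actives have a fitted effect of over 65% in size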
[4] = molecular target: Rap guanine nucleotide exchange factor 4 (Homo sapiens) (UniProt Q8WZA2); experiment: Confirmatory qHTS for antagonist of cAMP-regulated guanine nucleotide exchange factor 4 (EPAC2) (AID 1645885); note: nearly all actives have a fitted effect of over 25% in size; note: potency is the fitted concentration of half-maximal effect; for activity change, negative = inhibition: % is set by controls: 0 for no effect and ±100 for the full control effect
[5] = molecular target: Rap guanine nucleotide exchange factor 3 (Homo sapiens) (UniProt O95398); experiment: Counterscreen qHTS for antagonist of cAMP-regulated guanine nucleotide exchange factor 3 (EPAC1) (AID 1645888); note: % of control where 0% means no effect
How it was run: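 Measured: fluorescence of BODIPY-GDP bound to Rap1B, which falls as exchange proceeds. Conditions include 50 uM competing GDP, 5 and 30 min reads, and a later cAMP challenge for antagonist detection.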

Sequence of Rap guanine nucleotide exchange factor 3 (Homo sapiens) (O95398 whole entry, looked up): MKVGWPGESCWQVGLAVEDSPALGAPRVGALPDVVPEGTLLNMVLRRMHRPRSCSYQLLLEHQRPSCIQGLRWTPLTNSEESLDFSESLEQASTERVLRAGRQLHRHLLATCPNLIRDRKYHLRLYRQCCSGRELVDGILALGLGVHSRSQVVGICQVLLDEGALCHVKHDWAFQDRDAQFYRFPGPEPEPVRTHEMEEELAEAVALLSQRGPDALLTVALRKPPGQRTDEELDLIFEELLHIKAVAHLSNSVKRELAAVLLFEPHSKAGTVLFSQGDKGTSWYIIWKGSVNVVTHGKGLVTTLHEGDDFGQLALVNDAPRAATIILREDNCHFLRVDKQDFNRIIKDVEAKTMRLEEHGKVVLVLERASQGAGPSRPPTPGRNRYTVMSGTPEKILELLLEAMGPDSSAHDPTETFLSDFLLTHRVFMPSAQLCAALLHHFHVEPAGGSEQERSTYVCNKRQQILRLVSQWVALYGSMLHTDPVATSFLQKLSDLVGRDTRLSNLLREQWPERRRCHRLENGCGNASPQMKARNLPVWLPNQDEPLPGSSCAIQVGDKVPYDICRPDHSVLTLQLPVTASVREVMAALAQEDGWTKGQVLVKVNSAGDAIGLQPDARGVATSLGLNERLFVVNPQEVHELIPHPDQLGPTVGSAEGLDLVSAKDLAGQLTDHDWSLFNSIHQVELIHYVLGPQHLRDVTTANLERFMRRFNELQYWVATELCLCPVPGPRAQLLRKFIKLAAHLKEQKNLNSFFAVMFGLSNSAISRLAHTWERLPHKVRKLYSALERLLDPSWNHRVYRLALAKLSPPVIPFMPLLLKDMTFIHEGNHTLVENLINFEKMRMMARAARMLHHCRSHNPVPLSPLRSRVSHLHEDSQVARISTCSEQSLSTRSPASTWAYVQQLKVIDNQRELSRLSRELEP
Sequence of Rap guanine nucleotide exchange factor 4 (Homo sapiens) (Q8WZA2 whole entry, looked up): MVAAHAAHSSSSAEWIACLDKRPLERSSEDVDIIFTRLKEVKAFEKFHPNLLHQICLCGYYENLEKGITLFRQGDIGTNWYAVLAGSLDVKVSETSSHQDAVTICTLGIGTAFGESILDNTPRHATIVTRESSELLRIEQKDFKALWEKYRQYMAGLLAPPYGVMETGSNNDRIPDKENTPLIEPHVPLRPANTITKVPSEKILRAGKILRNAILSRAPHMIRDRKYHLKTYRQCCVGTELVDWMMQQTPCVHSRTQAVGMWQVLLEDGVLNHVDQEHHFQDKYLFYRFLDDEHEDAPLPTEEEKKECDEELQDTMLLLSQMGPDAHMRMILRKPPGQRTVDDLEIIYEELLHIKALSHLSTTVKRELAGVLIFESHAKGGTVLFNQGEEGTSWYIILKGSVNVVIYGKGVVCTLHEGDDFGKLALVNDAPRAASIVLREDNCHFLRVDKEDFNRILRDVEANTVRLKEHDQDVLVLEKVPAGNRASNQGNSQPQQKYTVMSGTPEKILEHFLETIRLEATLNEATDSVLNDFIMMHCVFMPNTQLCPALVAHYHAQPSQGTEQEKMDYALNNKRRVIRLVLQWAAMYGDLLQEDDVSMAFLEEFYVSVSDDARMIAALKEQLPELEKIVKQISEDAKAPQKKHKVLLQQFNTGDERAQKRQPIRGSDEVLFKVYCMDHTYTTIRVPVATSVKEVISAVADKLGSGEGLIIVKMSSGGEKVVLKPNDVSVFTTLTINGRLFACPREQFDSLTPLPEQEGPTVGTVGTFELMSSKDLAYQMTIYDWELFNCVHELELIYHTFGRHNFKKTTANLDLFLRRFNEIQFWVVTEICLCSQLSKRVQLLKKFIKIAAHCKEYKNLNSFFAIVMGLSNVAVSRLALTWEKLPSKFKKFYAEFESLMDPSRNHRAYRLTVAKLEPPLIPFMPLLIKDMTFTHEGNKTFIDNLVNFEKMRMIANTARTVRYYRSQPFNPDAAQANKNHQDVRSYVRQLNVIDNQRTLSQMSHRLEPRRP

NNc1nc2c(Cl)cccc2s1
inactive: Potency [1] | Potency [2] | Potency [3] | Potency [5]
active: Potency [4] 95.3 µM

COc1ccc(S(=O)(=O)Nc2cccc(F)c2)cc1C
inactive: Potency [1] | Potency [2] | activation [3] 1.76% [at 17.1 µM, percent relative to cAMP agonist control] | Potency [4] | activity change, negative = inhibition [5] -14.5% [at 30.8 µM]

O=C1Nc2ccccc2SC1c1ccccc1 (stereo not given)
inactive: Potency [1] | Potency [2] | activation [3] 3.23% [at 17.1 µM, percent relative to cAMP agonist control] | Potency [4] | activity change, negative = inhibition [5] -15.7% [at 30.8 µM]

COc1ccccc1C(=O)NC(=O)COC(=O)C1CC1
inactive: Potency [1] | Potency [2] | Potency [3] | Potency [4] | Potency [5]

CCOc1ccc(S(=O)(=O)n2ccc(C)n2)c2ccccc12
inactive: Potency [1] | Potency [2] | Potency [3] | Potency [4] | Potency [5]

COc1ccc(C(NC(C)=O)c2cc(Cl)c3cccnc3c2O)cc1 (stereo not given)
inactive: Potency [1] | Potency [2] | activation [3] 3.14% [at 17.1 µM, percent relative to cAMP agonist control] | Potency [4] | activity change, negative = inhibition [5] -6.93% [at 30.8 µM]

COc1cc2ccccc2cc1C(=O)N1CCc2ccccc21
inactive: Potency [1] | Potency [2] | Potency [3] | Potency [5]
active: Potency [4] 7.57 µM

CCOC(=O)CSc1nc(C)c2cc(C)c(C)cc2n1
inactive: Potency [1] | Potency [2] | Potency [3] | Potency [4] | Potency [5]

COc1ccc(OC)c(/C=C2\SC(=S)N(NS(=O)(=O)c3ccc(C)cc3)C2=O)c1
inactive: Potency [2] | Potency [3] | Potency [5]
active: Potency [1] 30.1 µM | Potency [4] 47.8 µM

COc1ccc(-c2nn(-c3ccccc3)cc2/C=N/n2cnnc2)cc1OC
inactive: Potency [1] | Potency [2] | Potency [3] | Potency [4] | Potency [5]

Oc1ccc(-c2csc(Nc3cccnc3)n2)cc1
inactive: Potency [1] | Potency [2] | activation [3] 0.321% [at 17.1 µM, percent relative to cAMP agonist control] | Potency [4] | activity change, negative = inhibition [5] -8.51% [at 30.8 µM]

O=C1NC(=Nc2ccccc2)S/C1=C\C=C\c1ccco1
inactive: Potency [2] | Potency [3] | Potency [4] | Potency [5]
active: Potency [1] 16.9 µM

Clc1ccc(CSc2nnc(-c3ccncc3)s2)cc1
inactive: Potency [1] | Potency [2] | Potency [3] | Potency [4] | Potency [5]

Cc1ccccc1-c1nc(CS(=O)(=O)CC(=O)N(C)C2CCCCC2)c(C)o1
inactive: Potency [1] | Potency [2] | Potency [3] | Potency [4] | Potency [5]

Cc1ccc(CN2C(=O)CSC2c2ccccc2F)cc1 (stereo not given)
inactive: Potency [1] | Potency [2] | Potency [3] | Potency [5]
active: Potency [4] 33.8 µM

CCn1nc([N+](=O)[O-])c(C(C#N)c2nc3cc(C(F)(F)F)ccc3s2)c(Cl)c1=O (stereo not given)
active: Potency [1] 12.6 µM
inactive: Potency [2] | activation [3] 12.4% [at 17.1 µM, percent relative to cAMP agonist control] | Potency [4] | activity change, negative = inhibition [5] -19.4% [at 30.8 µM]

COc1ccccc1-c1ccc(Nc2cccc(C(F)(F)F)c2)nn1
inactive: Potency [1] | Potency [2] | Potency [3] | Potency [4] | Potency [5]

COc1cc(CNn2cnnc2)ccc1OCC(=O)NC(C)(C)C
inactive: Potency [1] | Potency [2] | Potency [3] | Potency [4] | Potency [5]

Clc1ccc(CSc2nncn3c2cc2occc23)cc1
inactive: Potency [2] | Potency [3] | Potency [4] | Potency [5]
active: Potency [1] 75.7 µM

CCCNC(=O)c1ccc2c(=O)c(O)c(-c3ccsc3)[nH]c2c1
inactive: Potency [1] | Potency [2] | activation [3] -5.87% [at 17.1 µM, percent relative to cAMP agonist control] | Potency [4] | activity change, negative = inhibition [5] -0.0367% [at 30.8 µM]

COc1ccc2c(c1)cc(C(=O)N/N=C/c1c(O)c(C(=O)O)cc3ccccc13)n2C
inactive: Potency [2] | Potency [3] | Potency [5]
active: Potency [1] 67.5 µM | Potency [4] 75.7 µM

O=C(CCN1C(=O)/C(=C/c2cccs2)SC1=S)Nc1ccc(C(=O)O)c(O)c1
inactive: Potency [2] | activation [3] 0.91% [at 17.1 µM, percent relative to cAMP agonist control] | Potency [4] | activity change, negative = inhibition [5] 19.6% [at 30.8 µM]
active: Potency [1] 79.4 µM

CCc1ccc(/C=C2/SC(=S)N(CCCC(=O)Nc3ccccc3C(=O)O)C2=O)cc1
active: Potency [1] 75.7 µM
inactive: Potency [2] | Potency [3] | Potency [4] | Potency [5]

CO/N=C/c1ccc(Sc2ccccc2)c([N+](=O)[O-])c1
inactive: Potency [1] | Potency [2] | activation [3] 6.03% [at 17.1 µM, percent relative to cAMP agonist control] | Potency [4] | activity change, negative = inhibition [5] -14.9% [at 30.8 µM]

COc1ccc(N2CCN(C(=O)COC(=O)c3ccc(C)o3)CC2)cc1
inactive: Potency [1] | Potency [2] | activation [3] 5.39% [at 17.1 µM, percent relative to cAMP agonist control] | Potency [4] | activity change, negative = inhibition [5] -20% [at 30.8 µM]

N#Cc1cc2c(=O)n3ccccc3nc2n(-c2nnc(SCc3ccccc3Cl)s2)c1=O
inactive: Potency [1] | Potency [2] | Potency [3] | Potency [4] | Potency [5]

CNc1ccc(Br)cc(C(=O)/C=C/c2ccc(Cl)cc2Cl)c1=O
active: Potency [1] 12 µM
inactive: Potency [2] | Potency [3] | Potency [4] | Potency [5]

O=C(Cc1ccccc1Cl)Nc1ccc(S(=O)(=O)Nc2nccs2)cc1
inactive: Potency [1] | Potency [2] | Potency [3] | Potency [4] | Potency [5]

C=CCSc1nc2ccccc2c(=O)n1C1CCOC(C)(C)C1 (stereo not given)
inactive: Potency [1] | Potency [2] | Potency [3] | Potency [4] | Potency [5]

CC1(C(=O)NS(=O)(=O)c2ccc(F)cc2F)CCN1C(=O)C1(c2ccc(Cl)cc2)CCC1 (stereo not given)
inactive: Potency [2] | Potency [3] | Potency [4] | Potency [5]
active: Potency [1] 9.53 µM

CCOc1ccccc1NC1c2ccccc2C(=O)N1Cc1ccco1 (stereo not given)
inactive: Potency [1] | Potency [2] | Potency [3] | Potency [4] | Potency [5]

O=S(c1ccc2ccccc2c1)c1cnns1 (stereo not given)
inactive: Potency [1] | Potency [2] | Potency [3] | Potency [4] | Potency [5]

Cc1cc(C)cc(-c2nnc(SCc3ccc(C(=O)O)cc3)o2)c1
inactive: Potency [1] | Potency [2] | activation [3] 0% [at 17.1 µM, percent relative to cAMP agonist control] | Potency [4] | activity change, negative = inhibition [5] -19.9% [at 30.8 µM]

CC(C)(C)c1cc(NC(=O)COC(=O)c2ccc(O)cc2O)n(-c2ccccc2)n1
inactive: Potency [1] | Potency [2] | activation [3] 8.65% [at 17.1 µM, percent relative to cAMP agonist control] | Potency [4] | activity change, negative = inhibition [5] -16.3% [at 30.8 µM]

NS(=O)(=O)c1ccc(NC2=CC(=O)C(=O)c3ccccc32)cc1
inactive: Potency [2] | Potency [3] | Potency [5]
active: Potency [1] 26.9 µM | Potency [4] 84.9 µM

Cc1cc2ccccn2c1C(=O)c1ccccc1F
inactive: Potency [1] | Potency [2] | activation [3] 3.67% [at 17.1 µM, percent relative to cAMP agonist control] | Potency [4] | activity change, negative = inhibition [5] -3.01% [at 30.8 µM]

N#Cc1c(NC(=O)c2ccccc2)sc2c1CCCCC2
inactive: Potency [1] | Potency [2] | activation [3] 10.4% [at 17.1 µM, percent relative to cAMP agonist control] | Potency [4] | activity change, negative = inhibition [5] 2.87% [at 30.8 µM]

C/C(C/C(C)=C1/SC(=S)NC1=O)=C1\SC(=S)NC1=O
active: Potency [1] 1.69 µM | Potency [4] 21.3 µM
inactive: Potency [2] | Potency [3] | Potency [5]

COc1ccc(OC)c(NC(=O)CN(C)CCOc2ccc(Br)cc2)c1
inactive: Potency [1] | Potency [2] | Potency [3] | Potency [4] | Potency [5]

CC(=O)Nc1ccc(NS(=O)(=O)c2cn(C)c(=O)n(C)c2=O)cc1
inactive: Potency [1] | Potency [2] | activation [3] 8.18% [at 17.1 µM, percent relative to cAMP agonist control] | Potency [4] | activity change, negative = inhibition [5] 9.16% [at 30.8 µM]

O=C(CCCC(=O)Nc1cccnc1)Nc1cccnc1
inactive: Potency [1] | Potency [2] | Potency [3] | Potency [4] | Potency [5]

Cc1c(Cl)cccc1NC(=O)CN(CCc1ccccc1)S(=O)(=O)c1ccccc1
inactive: Potency [1] | Potency [2] | Potency [3] | Potency [4] | Potency [5]

COc1ccc(N(Cc2cccs2)C(=O)c2ccco2)cc1
inactive: Potency [1] | Potency [2] | Potency [3] | outcome [4] inactive [at 12.7 µM] | Potency [5]

NC(=O)c1cc2ccccc2o/c1=N\NC(=O)c1ccncc1
inactive: Potency [1] | Potency [2] | activation [3] 1.92% [at 17.1 µM, percent relative to cAMP agonist control] | Potency [4] | activity change, negative = inhibition [5] -2.29% [at 30.8 µM]

N#C/C(=C\c1ccc(O)c(O)c1)C(=O)Nc1cccc2ncccc12
inactive: Potency [2] | Potency [3] | Potency [4] | Potency [5]
active: Potency [1] 7.57 µM

CC(C)(CNC(=O)Cc1ccc(NS(=O)(=O)c2cccc(C(F)(F)F)c2)cc1)N1CCOCC1
inactive: Potency [1] | Potency [2] | activation [3] 1.17% [at 17.1 µM, percent relative to cAMP agonist control] | Potency [4] | activity change, negative = inhibition [5] 10.3% [at 30.8 µM]

CCc1cccc2c(C(=O)COC(=O)c3nccnc3N)c[nH]c12
inactive: Potency [1] | Potency [2] | Potency [3] | Potency [4] | Potency [5]

Cc1ccc(NC(=O)Cn2nc(C)c3nn(-c4ccc(Cl)cc4)c(C)c3c2=O)cc1F
inactive: Potency [1] | Potency [2] | Potency [3] | Potency [4] | Potency [5]

N#Cc1c(-c2ccccc2)nc(SCc2cccc(Cl)c2)[nH]c1=O
active: Potency [1] 67.5 µM | Potency [4] 37.9 µM
inactive: Potency [2] | Potency [3] | Potency [5]

From PubChem BioAssay (NCATS)
